Records with an inconclusive call do not appear. Activity calls are given as the source filed them. Unless noted, the call rests on the fitted dose curve; in most records, active means well fitted curve in the direction sought with a large enough effect in the repeat runs; inconclusive means weak or mixed curves; inactive means no such curve, though single readings can be large; an effect the other way counts as inactive or inconclusive.
Experiments:
[1] = A CellTox Green Cytotoxicity Assay to monitor cytotoxicity in HepG2 cells - 8 hour (AID 1224890); further: nearly all actives have a fitted effect of over 45% in size
Summary of the method: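 Fluorescent DNA-binding dye, 600 HepG2 cells/well, 5 h preincubation then compound in DMSO; same plates read at 0–40 h, 37 C.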

[2] = qHTS assay to identify small molecule antagonists of the androgen receptor (AR) signaling pathway using the MDA cell line in the presence of 0.5 nM R1881 - cell viability counter screen (AID 1259242); further: nearly all actives have a fitted effect of over 45% in size
Summary of the method: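 Human breast carcinoma MDA-kb2 cells, cultured without CO2, receive compounds alongside 0.5 nM (final) R1881 agonist. After 16 hr at 37C, viability is taken as live-cell protease signal.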

[3] = target: Androgen receptor (Homo sapiens) (UniProt P10275); assay: qHTS assay to identify small molecule antagonists of the androgen receptor (AR) signaling pathway using the MDA cell line in the presence of 0.5 nM R1881 (AID 1259243); further: nearly all actives have a fitted effect of over 50% in size
Summary of the method: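 Cells: MDA-kb2 (MMTV-luc). Stimulus: 0.5 nM R1881. Time: 16 hr, 37C, no CO2. Detection: ONE-Glo luminescence after 30 min at RT.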

[4] = qHTS assay to identify small molecule HDAC inhibitors (AID 1259364); further: potency means the concentration at half of the fitted maximal effect;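 further: wild-type HCT-116 cells with endogenous class I/II HDAC activity; nearly all actives have a fitted effect of over 45% in size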; on activity change, negative = inhibition: top concentration of the series differs between compounds
Summary of the method: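 After a 2 hr compound incubation (37C, 5% CO2), HCT-116 cells seeded at 1,500/well the day before received HDAC-Glo reagent; signal read as luminescence after 30 min at room temperature.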

[5] = qHTS assay to identify small molecule HDAC inhibitors - cell viability counter screen (AID 1259365); further: series mostly up to about 92 µM; nearly all actives have a fitted effect of over 50% in size
Summary of the method: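 Following a 2hr exposure of overnight-plated wild-type HCT-116 cells to DMSO-delivered compounds, CellTiter-Glo was added and luminescence recorded after 30min at room temperature.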

[6] = qHTS assay to identify small molecule agonists of the sonic hedgehog signaling (Shh) pathway - cell viability counter screen (AID 1259366); further: nearly all actives have a fitted effect of over 50% in size
Summary of the method: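 After a 4hr attachment at 37C, NIH/3T3 cells bearing an integrated Gli1-driven luciferase reporter were dosed with compounds. Treatment lasted 24hr, with the final hour including CellTiter-Fluor for a fluorescence viability measurement.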

[7] = qHTS assay to identify small molecule antagonists of the sonic hedgehog signaling (Shh) pathway - cell viability counter screen (AID 1259367); further: nearly all actives have a fitted effect of over 55% in size
Summary of the method: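 Tox21 library chemicals were tested on a Gli1-Luc NIH/3T3 clone (2,000 cells/well) stimulated by conditioned medium; viability was quantified as fluorescence from CellTiter-Fluor reagent added at 23 hr.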

[8] = qHTS assay to identify small molecule antagonists of the estrogen receptor alpha (ER-alpha) signaling pathway using the BG1 cell line in the presence of 0.1 nM 17-beta-estradiol - cell viability counter screen (AID 1259241); further: nearly all actives have a fitted effect of over 40% in size
Summary of the method: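 Measures cytotoxicity alongside the ER-alpha antagonist readout: VM7Luc4E2 cells, charcoal-stripped serum, 0.1 nM 17beta-estradiol final, 22 hr compound incubation at 37C, CellTiter-Fluor fluorescence.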

[9] = target: Estrogen receptor (Homo sapiens) (UniProt P03372); assay: qHTS assay to identify small molecule antagonists of the estrogen receptor alpha (ER-alpha) signaling pathway using the BG1 cell line in the presence of 0.1 nM 17-beta-estradiol (AID 1259244); further: nearly all actives have a fitted effect of over 50% in size
Summary of the method: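 Seeding of stripped-serum-adapted VM7Luc4E2 cells, 24 h attachment, compound transfer, then 0.1 nM final 17beta-estradiol; after 22 h incubation, ONE-Glo reagent and luminescence reading.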

[10] = qHTS assay to identify small molecule phospholipidosis (PLD) inducers (AID 1259344; active means well fitted curve in the direction sought with a large enough effect; an effect the other way counts as inactive or inconclusive)
Summary of the method: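 Image-based: LipidTOX Red pit count/intensity per well and per cell; HepG2, 24 h compound at 37 C, PFA fixation, Hoechst counterstain.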
On the % scale 0 is the no-effect control and ±100 the full control effect.

Androgen receptor (Homo sapiens), sequence (P10275 whole entry, looked up): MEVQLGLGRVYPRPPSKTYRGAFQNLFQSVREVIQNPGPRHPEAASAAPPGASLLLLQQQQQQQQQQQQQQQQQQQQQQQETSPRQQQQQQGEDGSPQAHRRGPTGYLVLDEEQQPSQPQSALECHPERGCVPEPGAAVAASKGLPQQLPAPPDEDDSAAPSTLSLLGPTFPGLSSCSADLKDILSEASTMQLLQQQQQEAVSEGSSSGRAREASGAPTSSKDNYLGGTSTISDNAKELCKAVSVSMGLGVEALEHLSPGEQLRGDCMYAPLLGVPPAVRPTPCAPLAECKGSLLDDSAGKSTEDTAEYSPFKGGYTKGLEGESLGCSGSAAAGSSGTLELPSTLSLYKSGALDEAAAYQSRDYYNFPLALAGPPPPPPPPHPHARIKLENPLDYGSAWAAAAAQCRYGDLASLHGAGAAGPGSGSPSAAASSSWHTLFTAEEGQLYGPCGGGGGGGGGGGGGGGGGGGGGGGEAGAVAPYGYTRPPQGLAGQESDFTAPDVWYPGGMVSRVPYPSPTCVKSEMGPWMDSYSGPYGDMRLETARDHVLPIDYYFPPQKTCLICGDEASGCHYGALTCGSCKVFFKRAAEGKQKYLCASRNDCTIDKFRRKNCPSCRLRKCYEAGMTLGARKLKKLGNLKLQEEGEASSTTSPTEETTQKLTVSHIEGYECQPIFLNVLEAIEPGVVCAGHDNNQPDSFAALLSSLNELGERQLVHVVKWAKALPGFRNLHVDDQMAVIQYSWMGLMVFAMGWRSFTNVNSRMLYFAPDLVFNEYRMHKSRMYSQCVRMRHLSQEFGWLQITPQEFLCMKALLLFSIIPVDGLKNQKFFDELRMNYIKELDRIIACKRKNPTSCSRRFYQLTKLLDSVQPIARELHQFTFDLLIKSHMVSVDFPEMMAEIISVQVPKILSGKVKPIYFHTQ
Estrogen receptor (Homo sapiens), sequence (P03372 whole entry, looked up): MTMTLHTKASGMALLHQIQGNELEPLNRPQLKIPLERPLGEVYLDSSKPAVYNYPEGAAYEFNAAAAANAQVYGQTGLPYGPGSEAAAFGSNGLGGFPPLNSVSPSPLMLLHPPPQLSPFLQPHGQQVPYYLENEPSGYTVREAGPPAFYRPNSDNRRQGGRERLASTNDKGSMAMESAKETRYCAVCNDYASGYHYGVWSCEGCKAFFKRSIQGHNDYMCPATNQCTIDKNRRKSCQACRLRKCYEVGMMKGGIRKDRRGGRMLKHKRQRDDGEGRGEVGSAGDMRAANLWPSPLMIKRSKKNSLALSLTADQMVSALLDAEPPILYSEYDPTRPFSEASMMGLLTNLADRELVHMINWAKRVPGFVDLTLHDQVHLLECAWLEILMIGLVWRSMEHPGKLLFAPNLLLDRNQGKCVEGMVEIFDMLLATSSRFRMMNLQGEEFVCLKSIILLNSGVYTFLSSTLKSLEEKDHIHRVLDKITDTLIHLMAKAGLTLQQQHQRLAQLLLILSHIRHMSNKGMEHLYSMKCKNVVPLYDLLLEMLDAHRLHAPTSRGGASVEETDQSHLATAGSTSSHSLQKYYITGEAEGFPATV

CCN1CCCC1CNC(=O)c1cc(S(N)(=O)=O)ccc1OC (centres undefined)
inactive: Potency [1] | outcome [2] | Potency [3] | Potency [4] | outcome [5] | Potency [6] | outcome [7]

C#CC(O)C(CC)CCCC (centres undefined)
inactive: Potency [1] | outcome [2] | Potency [3] | Potency [4] | outcome [5] | Potency [6] | outcome [7]

CCCCC=O
inactive: Potency [1] | outcome [8] | outcome [2] | Potency [4] | outcome [5] | Potency [6] | outcome [7]

O=c1[nH]c2ccccc2c(=O)n1CCCl
inactive: Potency [1] | outcome [2] | Potency [3] | Potency [4] | outcome [5] | outcome [7]

CSc1ccc(C=O)cc1
inactive: Potency [1] | outcome [8] | outcome [2] | Potency [4] | outcome [5] | Potency [6] | outcome [7]

CCC(=O)c1cccc(Cl)c1
inactive: Potency [1] | outcome [8] | outcome [2] | Potency [4] | outcome [5] | outcome [7]

C#CC(C)(O)CC(C)C (centres undefined)
inactive: Potency [1] | outcome [8] | outcome [2] | Potency [4] | outcome [5] | Potency [6] | outcome [7]

OC1OC[C@@H](O)[C@H](O)[C@H]1O (some centres undefined)
inactive: Potency [1] | outcome [8] | outcome [2] | Potency [4] | outcome [5] | outcome [7]

C=CCn1c(=O)n([C@@H]2O[C@H](CO)[C@@H](O)[C@H]2O)c2nc(N)[nH]c(=O)c21
inactive: Potency [1] | outcome [2] | Potency [3] | outcome [9] | Potency [10] | Potency [4] | outcome [5] | Potency [6] | outcome [7]

CCCCCN(CCCCC)C(=O)C(CCC(=O)O)NC(=O)c1ccc(Cl)c(Cl)c1 (centres undefined)
inactive: Potency [1] | outcome [2] | Potency [3] | outcome [9] | Potency [10] | Potency [4] | outcome [5] | Potency [6] | outcome [7]

FC(F)(F)C(F)(F)C(F)(F)C(F)(F)C(F)(F)C(F)(F)C(F)(F)C(F)(F)C(F)(F)C(F)(F)F
inactive: cytotoxicity increase [1] -4.05% [at 6.97 µM] | activity change, negative = cytotoxicity [8] -0.635% [at 8.39 µM] | viability change, negative = cytotoxic [2] -3% [at 8.39 µM] | activity change, negative = inhibition [4] -3.49% [at 8.39 µM] | activity change, negative = cytotoxicity [5] 4.94% [at 8.39 µM] | viability change, negative = cytotoxic [6] 2.95% [at 8.39 µM] | viability change, negative = cytotoxic [7] 4.53% [at 8.39 µM]

C=CCOc1nc(OCC=C)nc(OCC=C)n1
inactive: Potency [1] | outcome [8] | outcome [2] | Potency [4] | outcome [5] | Potency [6] | outcome [7]

Cn1cnc2c(=O)[nH]c(N)nc21
inactive: Potency [1] | outcome [8] | outcome [2] | Potency [4] | Potency [6] | outcome [7]

OCC(O)[C@@H](O)[C@H](O)[C@H](O)CO[C@H]1O[C@H](CO)[C@@H](O)[C@H](O)[C@H]1O (some centres undefined)
inactive: Potency [1] | outcome [8] | outcome [2] | Potency [4] | outcome [5] | Potency [6] | outcome [7]

CCCCCCCCCCCCI
inactive: Potency [1] | outcome [8] | outcome [2] | Potency [4] | outcome [5] | outcome [7]

C=CC(=O)N1CCOCC1
inactive: Potency [1] | outcome [8] | outcome [2] | Potency [4] | outcome [5] | outcome [7]

CCCCCCCCCCCCCCC
inactive: Potency [1] | outcome [8] | outcome [2] | Potency [4] | Potency [6] | outcome [7]

CCCC=O
inactive: Potency [1] | outcome [8] | outcome [2] | Potency [4] | outcome [5] | outcome [7]

CO[Si](OC)(OC)OC
inactive: Potency [1] | outcome [8] | outcome [2] | Potency [4] | outcome [5] | Potency [6] | outcome [7]

N#CCc1ccccc1[N+](=O)[O-]
inactive: Potency [1] | outcome [8] | outcome [2] | Potency [4] | outcome [5] | Potency [6] | outcome [7]

Cc1ccc(N)cc1[N+](=O)[O-]
inactive: Potency [1] | outcome [8] | outcome [2] | Potency [4] | outcome [5] | Potency [6] | outcome [7]

C1=C\CC/C=C\CC/C=C\CC/1
inactive: Potency [1] | outcome [8] | outcome [2] | Potency [4] | Potency [6] | outcome [7]

CC(O)CN(CCCN(C)C)CCCN(C)C (centres undefined)
inactive: Potency [1] | outcome [8] | outcome [2] | Potency [4] | outcome [5] | outcome [7]

O=C(O)c1ccc[n+]([O-])c1
inactive: Potency [1] | outcome [2] | Potency [3] | outcome [9] | Potency [10] | Potency [4] | outcome [5] | outcome [7]

Cc1nc(-c2ccc(OCC(C)C)c(C#N)c2)sc1C(=O)O
inactive: Potency [1] | outcome [2] | Potency [3] | outcome [9] | Potency [10] | outcome [7]
active: Potency [4] 0.335 µM

CCC(C)OC(=O)N1CCCCC1CCO (centres undefined)
inactive: Potency [1] | outcome [8] | outcome [2] | Potency [4] | Potency [6] | outcome [7]

CC(C)N1C(=O)c2ccccc2C1=O
inactive: Potency [1] | outcome [8] | outcome [2] | Potency [4] | Potency [6] | outcome [7]

CC1=CC(=O)CCC1
inactive: Potency [1] | outcome [8] | outcome [2] | Potency [4] | outcome [5] | Potency [6] | outcome [7]

CSc1nc(NC2CC2)nc(NC(C)(C)C)n1
inactive: Potency [1] | outcome [8] | outcome [2] | Potency [4] | Potency [6]

N[C@@H](CS)C(=O)O
inactive: Potency [1] | outcome [8] | outcome [2] | Potency [4] | Potency [6] | outcome [7]

CCCCCCC(=O)OCC
inactive: Potency [1] | outcome [2] | outcome [9] | Potency [4] | outcome [5] | Potency [6] | outcome [7]

CN1[C@@H]2CC[C@H]1CC(NC(=O)n1c(=O)[nH]c3ccccc31)C2 (some centres undefined)
inactive: outcome [8] | outcome [2] | Potency [3] | outcome [9] | Potency [10] | Potency [4] | outcome [5] | Potency [6] | outcome [7]

COc1cccc(Br)c1
inactive: outcome [8] | outcome [2] | Potency [3] | outcome [9] | Potency [4] | Potency [6] | outcome [7]

CCOC(=O)Cn1c(=O)sc2cccc(Cl)c21
inactive: Potency [1] | outcome [2] | outcome [9] | Potency [4] | outcome [5] | Potency [6] | outcome [7]

O=C(O)CCNC(=O)c1ccc(N=Nc2ccc(O)c(C(=O)O)c2)cc1
inactive: Potency [1] | outcome [2] | outcome [9] | Potency [10] | Potency [4] | outcome [5] | outcome [7]

Nc1ccc2cc(S(=O)(=O)O)ccc2c1
inactive: Potency [1] | outcome [2] | outcome [9] | Potency [4] | outcome [5] | outcome [7]

CC/C=C\C#N
inactive: Potency [1] | outcome [2] | outcome [9] | Potency [4] | outcome [5] | Potency [6] | outcome [7]

C/C=C1\C(=O)C[C@H]2[C@@H]3CCC4=CC(=O)CC[C@]4(C)[C@H]3CC[C@]12C
inactive: Potency [1] | outcome [2] | outcome [9] | Potency [4] | outcome [7]

C=C(C)C(=O)OCCC(C)OC(=O)C(=C)C (centres undefined)
inactive: Potency [1] | outcome [2] | outcome [9] | Potency [4] | outcome [5] | Potency [6] | outcome [7]

Cc1ccccc1C(=O)O
active: Potency [4] 30.1 µM
inactive: Potency [1] | outcome [2] | outcome [5] | Potency [6]

Cn1ccc2cc3c(cc21)CCN3C(=O)Nc1cccnc1
active: Potency [4] 11.6 µM
inactive: cytotoxicity increase [1] -6.36% [at 15.8 µM] | viability change, negative = cytotoxic [2] -1.94% [at 19 µM] | activity change, negative = inhibition [9] 76.4% [at 19 µM] | Potency [10] | activity change, negative = cytotoxicity [5] -0.0806% [at 19 µM] | viability change, negative = cytotoxic [6] 4.12% [at 19 µM] | viability change, negative = cytotoxic [7] 4.69% [at 19 µM]

NC(=O)CCCCC1CCSS1 (centres undefined)
inactive: outcome [8] | outcome [2] | outcome [9] | Potency [10] | Potency [4] | outcome [5] | Potency [6] | outcome [7]

O=C(O)c1cccc(C(=O)O)n1
inactive: Potency [1] | outcome [2] | outcome [9] | Potency [4] | outcome [5] | Potency [6] | outcome [7]

NC1CCN(c2cccc(Cl)n2)CC1
inactive: outcome [8] | outcome [2] | Potency [3] | Potency [10] | Potency [4] | outcome [5] | Potency [6] | outcome [7]

COCc1ccc(COC)cc1
inactive: Potency [1] | outcome [2] | outcome [9] | Potency [4] | outcome [5] | Potency [6] | outcome [7]

Oc1ccc2c(c1)OC[C@@H](N1CCC(O)(c3ccc(F)cc3)CC1)[C@H]2O
active: Potency [4] 2.37 µM
inactive: Potency [1] | outcome [2] | outcome [9] | outcome [5] | Potency [6] | outcome [7]

CCCCCCOC(=O)CC(CC(=O)OCCCCCC)(OC(=O)CCC)C(=O)OCCCCCC
inactive: outcome [8] | outcome [2] | Potency [3] | outcome [9] | Potency [4] | outcome [5] | Potency [6] | outcome [7]

N#CCN(CC#N)CCN(CC#N)CC#N
inactive: Potency [1] | outcome [2] | Potency [4] | outcome [5] | Potency [6] | outcome [7]

CCO[Si](CCCN=C=O)(OCC)OCC
inactive: Potency [1] | outcome [2] | Potency [4] | outcome [5] | Potency [6] | outcome [7]

COC(=O)[C@H]1[C@H]2C[C@@H]3c4[nH]c5cc(OC)ccc5c4CCN3C[C@H]2C[C@@H](OC(=O)COc2ccc(OC)cc2)[C@@H]1OC
inactive: Potency [1] | outcome [2] | outcome [9] | Potency [10] | Potency [4] | Potency [6] | outcome [7]

CO[Si](CCCNCCC[Si](OC)(OC)OC)(OC)OC
inactive: Potency [1] | outcome [2] | outcome [9] | Potency [4] | outcome [5] | Potency [6] | outcome [7]

CC(=O)N[C@@H](CCC(N)=O)C(=O)O
inactive: Potency [1] | outcome [2] | outcome [9] | Potency [10] | Potency [4] | outcome [5] | Potency [6] | outcome [7]
